Here are results for eight compounds from PubChem BioAssay (NCI).

SMILES strings stand for the structures. About 83,000 compounds went through this panel and 20% of them were active in at least one assay; those are over-represented in the sample as a whole.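 Percent growth is the endpoint: 0 to 100 indicates growth inhibition (40 means 60% inhibition), 0 means no net growth, and negative values indicate cell death.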 A number with no mark means an inactive call. Calls of active or inactive are those of the source. Rule for the calls: active = growth percent below 10; inactive = the rest.

Test systems include DU-145 prostate; K-562 leukemia; MALME-3M melanoma; MDA-MB-231 breast; RXF 393 renal; SF-268 CNS; SF-295 CNS; SF-539 CNS; UACC-257 melanoma; M14 melanoma; HCT-15 colon; HT29 colon; SNB-75 CNS; SNB-19 CNS; PC-3 prostate; SK-MEL-5 melanoma; UACC-62 melanoma; LOX IMVI melanoma; SK-MEL-28 melanoma; U251 CNS.
Common to all, as to test: NCI-60 one-dose screen, 48 h (100 = growth as untreated, 0 = no growth, -100 = all killed)
Common to all, as to conditions: 10 µM unless noted

With `O=C1/C=C/[C@@H](O)[C@@H]2C[C@@H](O)C[C@H]2/C=C/CCC[C@H](CCc2ccccc2)O1`, the growth was 14.1% with DU-145 prostate; 17.7% in the experiment on K-562 leukemia; -14.2% (active) with MALME-3M melanoma; -65.1% (active) in the experiment with MDA-MB-231 breast; -4.18% (active) with RXF 393 renal; 16.6% in the experiment on SF-268 CNS. For the same compound, the growth in the experiment on SF-295 CNS was 1.38% (active); in the experiment on SF-539 CNS, 26.3%; in the experiment on UACC-257 melanoma, 25.4%; in the experiment on M14 melanoma, 7.17% (active); with HCT-15 colon it was 11%; with HT29 colon it was 3.12% (active). For the same compound, the growth in the experiment on SNB-75 CNS is 28.9%; in the experiment with SNB-19 CNS, 31.4%; in the experiment with PC-3 prostate, 16.7%; in the experiment with SK-MEL-5 melanoma, -92.9% (active); in the experiment on UACC-62 melanoma, 23.7%; in the experiment with LOX IMVI melanoma, -59.1% (active). Moreover, in the experiment with SK-MEL-28 melanoma, the growth was -2.32% (active).
Take `Nc1cc(C(=O)NC[C@H]2CN(c3ccc(N4CCC(C(=O)O)CC4)cc3)C(=O)O2)ccc1Cl`: the growth in the experiment with DU-145 prostate is 109%; in the experiment with K-562 leukemia it was 92.1%; with MALME-3M melanoma, 94%; in the experiment on MDA-MB-231 breast, 94.2%; in the experiment with RXF 393 renal, 112%; with SF-268 CNS it was 98.4%. Also, the growth in the experiment on SF-295 CNS was 103%; in the experiment with SF-539 CNS, 93.7%; in the experiment on UACC-257 melanoma it was 98.8%; in the experiment with M14 melanoma, 98.2%; with HCT-15 colon it was 102%; with HT29 colon it was 104%. The growth was 84.8% in the experiment with SNB-75 CNS; 98.7% in the experiment on SNB-19 CNS; 103% with U251 CNS; 103% in the experiment on SK-MEL-5 melanoma; 95.8% in the experiment with UACC-62 melanoma; 97% in the experiment on LOX IMVI melanoma. In addition, the growth in the experiment on SK-MEL-28 melanoma is 109%.
Consider `COC(=O)Nc1nc2ccc(S(=O)c3ccccc3)cc2[nH]1` (configuration not stated), for which the growth in the experiment on DU-145 prostate was 96.3%; in the experiment with K-562 leukemia, 29.9%; in the experiment with MALME-3M melanoma, 83.7%; in the experiment with MDA-MB-231 breast, 68.4%; in the experiment with RXF 393 renal it was 107%; in the experiment on SF-268 CNS it was 84.8%. For the same compound, the growth in the experiment with SF-295 CNS was 58.4%; in the experiment on SF-539 CNS, 73.6%; in the experiment on UACC-257 melanoma, 73.9%; in the experiment on M14 melanoma, 44.5%; in the experiment on HCT-15 colon, 45.6%; in the experiment with HT29 colon, 16.9%. Besides, the growth with SNB-75 CNS was 73.2%; with SNB-19 CNS it was 74.9%; in the experiment with U251 CNS, 60.2%; in the experiment on SK-MEL-5 melanoma, 42.5%; in the experiment on UACC-62 melanoma it was 52.4%; in the experiment with LOX IMVI melanoma, 64.8%. Further, in the experiment on SK-MEL-28 melanoma, the growth is 72.8%.
For `CS(=O)(=O)Nc1cncc(-c2ccc3ncnc(Nc4cncc(Cl)c4)c3c2)c1`, the growth with DU-145 prostate is 88.4%; in the experiment on K-562 leukemia it was 100%; with MALME-3M melanoma, 65.1%; in the experiment on MDA-MB-231 breast it was 77.1%; in the experiment with RXF 393 renal, 87.3%; in the experiment with SF-268 CNS it was 68.1%. The growth with SF-295 CNS was 97.1%; in the experiment on SF-539 CNS it was 74.6%; in the experiment on UACC-257 melanoma, 67.9%; in the experiment with M14 melanoma it was 93.1%; in the experiment on HCT-15 colon it was 92.9%; in the experiment on HT29 colon, 80%. For the same compound, the growth is 82.4% with SNB-75 CNS; 68.2% in the experiment with SNB-19 CNS; 84.7% in the experiment with PC-3 prostate; 95.4% in the experiment on SK-MEL-5 melanoma; 69.6% with UACC-62 melanoma; 79.7% in the experiment with LOX IMVI melanoma. Moreover, the growth with SK-MEL-28 melanoma was 81.6%.
Consider `O=S(=O)(c1ccccc1)n1cc2c(c1)-c1nc(Nc3ncccn3)sc1CC2`, for which the growth was 34.6% in the experiment on DU-145 prostate; 73.8% with K-562 leukemia; 50.3% in the experiment with MALME-3M melanoma; 52.5% in the experiment on MDA-MB-231 breast; 34.6% in the experiment on RXF 393 renal; 66.3% in the experiment with SF-268 CNS. Besides, the growth is 67.3% in the experiment on SF-295 CNS; 35.6% in the experiment with SF-539 CNS; 50.4% in the experiment on UACC-257 melanoma; 45.8% with M14 melanoma; 68.7% in the experiment on HCT-15 colon; 66.2% with HT29 colon. The growth was -16% (active) with SNB-75 CNS; 78.5% in the experiment on SNB-19 CNS; 65.5% in the experiment on PC-3 prostate; 35.4% with SK-MEL-5 melanoma; 63.6% in the experiment on UACC-62 melanoma; 10.1% in the experiment on LOX IMVI melanoma. The growth in the experiment with SK-MEL-28 melanoma is 73.9%.
For the compound `O=[N+]([O-])c1ccc(O)cc1Br`, the growth with DU-145 prostate is 103%; in the experiment with K-562 leukemia it was 93%; in the experiment with MALME-3M melanoma, 102%; with MDA-MB-231 breast, 95.4%; in the experiment on RXF 393 renal, 107%; with SF-268 CNS, 99.6%. Besides, the growth in the experiment with SF-295 CNS was 89.4%; in the experiment on SF-539 CNS it was 91.6%; in the experiment on UACC-257 melanoma, 108%; with M14 melanoma it was 96.2%; with HCT-15 colon, 101%; in the experiment with HT29 colon, 92.6%. For the same compound, the growth in the experiment on SNB-75 CNS was 92.7%; in the experiment on SNB-19 CNS, 98.6%; in the experiment with U251 CNS it was 103%; with SK-MEL-5 melanoma, 93.3%; in the experiment with UACC-62 melanoma, 105%; with LOX IMVI melanoma, 95.4%. Besides, in the experiment with SK-MEL-28 melanoma, the growth was 109%.
For `N#CC1=C(N)Oc2c(c(=O)[nH]c3ccc(Cl)cc23)C12C(=O)c1ccccc1C2=O`, the growth was 106% in the experiment with DU-145 prostate; 126% with K-562 leukemia; 95% in the experiment with MALME-3M melanoma; 90.3% in the experiment with MDA-MB-231 breast; 101% with RXF 393 renal; 92% in the experiment on SF-268 CNS. Also, the growth in the experiment on SF-295 CNS was 104%; in the experiment on SF-539 CNS, 92.3%; in the experiment with UACC-257 melanoma, 101%; in the experiment with M14 melanoma, 97.8%; in the experiment on HCT-15 colon, 98.6%; in the experiment with HT29 colon it was 108%. Further, the growth in the experiment on SNB-75 CNS is 76.5%; with SNB-19 CNS it was 91.6%; in the experiment with U251 CNS it was 99.4%; with SK-MEL-5 melanoma, 95.9%; in the experiment on UACC-62 melanoma it was 89.4%; with LOX IMVI melanoma, 99.6%. In the experiment with SK-MEL-28 melanoma, the growth was 104%.
For the compound `N#CC1=C(N)Oc2c(ccc3ccccc23)C1c1ccccc1` (configuration not stated), the growth was 13.4% in the experiment on DU-145 prostate; 9.05% (active) in the experiment on K-562 leukemia; 46.5% in the experiment with MALME-3M melanoma; 28.3% with MDA-MB-231 breast; 68.5% with RXF 393 renal; 19.2% in the experiment on SF-268 CNS. The growth was 8.94% (active) in the experiment with SF-295 CNS; -3.42% (active) with SF-539 CNS; 37.5% with UACC-257 melanoma; 3.13% (active) in the experiment on M14 melanoma; 8.12% (active) with HCT-15 colon; -2.07% (active) in the experiment with HT29 colon. Moreover, the growth was 35.6% in the experiment on SNB-75 CNS; 26.6% with SNB-19 CNS; 6.19% (active) in the experiment on PC-3 prostate; 4.54% (active) with SK-MEL-5 melanoma; 26.9% in the experiment on UACC-62 melanoma; 7.97% (active) in the experiment on LOX IMVI melanoma. For the same compound, the growth in the experiment on SK-MEL-28 melanoma was 49.4%.
